The test deals with Trypanosoma brucei. As to the kind of experiment: Trypanosoma brucei 72 hour study. The class given is functional, organism-based. On the set-up: scale not given: in the data most compounds retested in dose-response had high values.

The whole screen tested about 66,000 compounds, of which about 960 (1.5%) showed an effect of 50% or more. The list comes from a sample in which strong results are over-represented; it also holds similar structures and randomly drawn compounds.

Regarding `O=C(NCCc1cccs1)[C@H]1CO[C@H]2CCN(C3CCC3)C[C@H]2C1.O=C(O)C(F)(F)F`, where the note is “30.3 µM, […]”, the “Percent Effect” value was -77.19%.

On to `CC1=C(C#N)C(=O)NC(=O)/C1=C\c1c(C)nn(-c2ccccc2)c1O`, for which the “Percent Effect” value (30.3 µM, […]) is recorded as 8.75%.

As for `CCCC(=O)N(CCN1CCOCC1)c1nc2c(OC)ccc(C)c2s1.Cl`, the “Percent Effect” value (30.3 µM, […]) was 13.57%.

On to `Cc1cccc(OCC2CCCN(C(=O)CN(C)C3CCNCC3)C2)c1` (stereo not given), for which the “Percent Effect” value (30 µM, 30.03 µM) is reported as 6.222%.

`CSc1ccc(C(CN)N2CCc3sccc3C2)cc1` (stereo not given): for the setting “30 µM, 30.03 µM”, the “Percent Effect” value is given as -3.703%.

`COCCNC(=O)[C@H]1C[C@@H]2CCN(c3ccccc3)C[C@H]2O1.O=C(O)C(F)(F)F`: the “Percent Effect” value (30.3 µM, […]) is given as -28.03%.

`CCNC(=O)[C@@H]1C[C@H](N)CN1Cc1ccc(-c2cc[nH]n2)o1`: where the note is “30.3 µM, […]”, the “Percent Effect” value is listed as -17.36%.

In the case of `CO[C@@H]1CCN(Cc2cnn(C)c2)[C@@H]2CN(Cc3cccnc3)C[C@@H]21.O=C(O)C(F)(F)F.O=C(O)C(F)(F)F.O=C(O)C(F)(F)F`, the “Percent Effect” value (30 µM, 30.03 µM) is -0.5656%.

As to `COc1ccc(C2CN(c3nc(C)cc(C)n3)CCN2C(C)=O)cc1` (stereo not given), the “Percent Effect” value (30.3 µM, […]) is reported as 9.247%.

On to `O=C(O)C(F)(F)F.O=C(O)C(F)(F)F.c1cnc(N2CCC3(CCN(CC4CC4)CC3)CC2)nc1`, for which, where the note is “30.3 µM, […]”, the “Percent Effect” value is reported as 8.512%.

Consider `COc1ccc(NC(=O)c2cnc(N(C)C3CCCCC3)nc2N)cc1`, for which, under “30.3 µM, […]”, the “Percent Effect” value is on record as 61%.

Regarding `Cl.Cl.Cn1nc(C2CNCCO2)cc1CCOc1ccc(Cl)cc1` (stereo not given), the “Percent Effect” value (30.3 µM, […]) is given as 53.46%.

Regarding `CC(=O)N1CCCCC12CCCN(Cc1ccco1)C2.O=C(O)C(F)(F)F` (stereo not given), the “Percent Effect” value (30.3 µM, […]) is listed as 5.13%.

Consider `O=C(COC1CCCC1)N1C[C@@H]2COC[C@]2(COc2cccnc2)C1.O=C(O)C(F)(F)F`, for which the “Percent Effect” value (30.3 µM, […]) is -69.72%.

Consider `CC(Nc1cccc(F)c1C#N)c1cccc(S(N)(=O)=O)c1` (stereo not given), for which the “Percent Effect” value (30 µM, 30.03 µM) was found to be 70.17%.

Regarding `O=C(O)C(F)(F)F.O=C1C[C@H]2[C@@H](CCN2C(=O)Cc2cccs2)N1Cc1ccncc1`, the “Percent Effect” value (30.3 µM, […]) turned out to be -0.2658%.

`CC(O)CN(C)c1cc(C(F)(F)F)nc(-c2cccnc2)n1` (stereo not given): the “Percent Effect” value (30 µM, 30.03 µM) worked out at 14.71%.

For the molecule `Cc1ccc(CN2CCc3nnc(CN4CCCC4=O)n3CC2)o1.O=C(O)C(F)(F)F`, the “Percent Effect” value (30.3 µM, […]) was found to be 11.51%.

On to `COc1ccc(C[C@H]2CN(Cc3ccoc3)CC[C@@H]2OC)cc1.O=C(O)C(F)(F)F`, for which the “Percent Effect” value (30.3 µM, […]) is -8.959%.

Regarding `Cc1cc(=O)[nH]c(-n2nc(-c3ccccc3)cc2N)n1`, for the setting “30 µM, 30.03 µM”, the “Percent Effect” value is recorded as -3.849%.

As for `N#Cc1c(Cl)nsc1NCc1ccnc(OCC(F)(F)F)c1`, the “Percent Effect” value (30 µM, 30.03 µM) was -8.155%.

In the case of `Cc1nnc(N2CC[C@@H](OCC3CC3)[C@@H](Cc3ccccc3)C2)s1.O=C(O)C(F)(F)F`, the “Percent Effect” value (30.3 µM, […]) came to 100.5%.

Take `CCN(CC)S(=O)(=O)c1ccc(CNC(=O)c2cc(C)on2)cc1`: the “Percent Effect” value (30.3 µM, […]) is listed as 58.42%.

As to `CCN(Cc1nc2c(cnn2C)c(=O)[nH]1)c1cc(C)cc(C)c1`, the “Percent Effect” value reads like this: (10 µM) -28.14%; (30.3 µM, […]) -21.13%.

Consider `N#Cc1ccc(N2CCCC3(CCN(c4cncnc4)C3=O)C2)nc1.O=C(O)C(F)(F)F` (stereo not given), for which the “Percent Effect” value (30.3 µM, […]) was -13.65%.

For `Cl.O=C(Nc1cc(C(F)(F)F)c[nH]c1=O)C1CCCCN1` (stereo not given), the “Percent Effect” value (30 µM, 30.03 µM) stood at 4.306%.

For the molecule `CNc1ccnc(NCCC(=O)Nc2ccccc2OC)n1`, the “Percent Effect” value (30 µM, 30.03 µM) came to 54.56%.

For `Cc1ccccc1NC(=O)CCNC(=O)c1ccoc1`, the “Percent Effect” value (30 µM, 30.03 µM) is recorded as -20.37%.

`Cc1ccccc1CC(=O)NCCNc1nccc(C(F)(F)F)n1`: the “Percent Effect” value (30 µM, 30.03 µM) is -20.25%.

Values taken from ChEMBL document CHEMBL3988442, “University of Dundee, Small-Polar-MMV Screening Library” (2021).
